In PubChem BioAssay:
Activity calls are given as the source filed them.

Key:
[1] = optical density shifts of acrAB sulA E. coli – strain DRC41, OD650, 48 h, E. coli filamentation inducer project, primary screen (AID 1152); settings: higher = more signal, called active from +8 up or from −8 down;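 note: E. coli MC1000 strain DRC41 lacking acrAB efflux pump and sulA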
[2] = probe aLefty1 binding on compound microarray – biochemical, small-molecule microarray, 635/667 nm fluorescence, primary screen (AID 1153); settings: higher = more signal;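 note: score merges spot fluorescence with signal-to-noise ratio from the scanned slide images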
[3] = plasmodial surface anion channel blockers, osmotic lysis – cell-based, P. falciparum Indochina, OD700, 1 h, primary screen (AID 1154); settings: P. falciparum Indochina infected RBC osmotic lysis, higher = more signal, called active from +8 up or from −8 down
[4] = plasmodial surface anion channel blockers, osmotic lysis – cell-based, P. falciparum Indochina, OD700, 2 h, primary screen (AID 1155);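 note: lysis reports solute entry through the parasite surface anion channel PSAC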; settings: P. falciparum Indochina infected erythrocytes, higher = more signal, called active from +8 up or from −8 down
[5] = changes in parasitized red cell lysis, either direction – P. falciparum Indochina, OD700, 3 h, PSAC antagonist project, primary screen (AID 1156); settings: P. falciparum-infected erythrocytes, osmotic lysis, higher = more signal, called active from +8 up or from −8 down
[6] = plasmodial surface anion channel blockers, osmotic lysis – cell-based, P. falciparum Indochina, OD700, 18 h, primary screen (AID 1157); settings: P. falciparum Indochina infected erythrocytes, osmotic lysis OD700, 18 h; higher = more signal, called active from +8 up or from −8 down
[7] = S6 kinase pathway phospho-S6 level changes – cell-based, A549, cytoblot, luminescence, serum-stimulated, primary screen (AID 1158); settings: 5 h, higher = more signal;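 note: serum-stimulated A549 lung adenocarcinoma cells; signal is phosphorylated S6 detected by cytoblot immunostaining with HRP secondary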
[8] = target: NADPH oxidase 2 (Homo sapiens) (UniProt P04839); assay: compounds shifting NOX2 Amplex Red fluorescence – cell-based, HEK293-NOX2, PMA-stimulated, NOX inhibitor project, primary screen (AID 1159); settings: 45 min, higher = more signal, called active from +8 up or from −8 down; note: test concentration not given here
[9] = target: NADPH oxidase 4 (Homo sapiens) (UniProt Q9NPH5); assay: compounds shifting NOX4 Amplex Red fluorescence – cell-based, HEK293-NOX4, tetracycline-induced, NOX inhibitor project, primary screen (AID 1160); settings: HEK293-NOX4, Amplex Red H2O2 fluorescence, 45 min; higher = more signal, called active from +8 up or from −8 down
[10] = target: NADPH oxidase 5 (Homo sapiens) (UniProt Q96PH1); assay: compounds shifting NOX5 Amplex Red fluorescence – cell-based, HEK293-NOX5, NOX inhibitor project, primary screen (AID 1161); settings: HEK293-NOX5, ionomycin, 45 min, higher = more signal
[11] = compound effects on lung adenocarcinoma cell viability – A549, calcein-AM fluorescence, 48 h, basal, profiling panel (AID 1162); settings: higher = more signal; note: test concentration not given here
[12] = compound effects on differentiated 3T3-L1 adipocyte viability – cell-based, 3T3-L1 adipocytes, calcein-AM fluorescence, 48 h, basal, profiling panel (AID 1163); settings: 3T3-L1 adipocytes viability, higher = more signal; note: test concentration not given here
[13] = compound effects on hepatocellular carcinoma cell viability – HepG2, calcein-AM fluorescence, 48 h, basal, profiling panel (AID 1164); settings: higher = more signal; note: test concentration not given here
[14] = compound effects on multiple myeloma cell viability – MM1S, calcein-AM fluorescence, 48 h, basal, profiling panel (AID 1165); settings: higher = more signal;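 note: viability of MM1S multiple myeloma cells under basal unstimulated conditions; test concentration not given here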
[15] = calcein-AM signal in unstimulated myeloma cells – cell-based, calcein-AM fluorescence, 48 h, PK04 Diversity Set, profiling panel (AID 1166); settings: RPMI8226 myeloma viability, higher = more signal;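 note: cells grown under basal conditions without added stimulus; test concentration not given here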
[16] = JC-1 mitochondrial signal, unstimulated HepG2 cells – cell-based, JC-1 fluorescence, 24 h, 100 nL compound, profiling panel (AID 1167); settings: HepG2 mitochondrial potential, higher = more signal; note: test concentration not given here
[17] = JC-1 mitochondrial signal, unstimulated adipocytes – cell-based, JC-1 fluorescence, 3T3-L1 adipocytes, 24 h, 100 nL compound, profiling panel (AID 1168); settings: JC-1 mitochondrial fluorescence, higher = more signal, called active from +8 up or from −8 down; note: test concentration not given here
[18] = JC-1 mitochondrial signal, unstimulated myeloma cells – cell-based, JC-1 fluorescence, RPMI8226, 24 h, 100 nL compound, profiling panel (AID 1169); settings: JC-1 mitochondrial potential fluorescence, higher = more signal; note: test concentration not given here
[19] = JC-1 mitochondrial signal, unstimulated MM1S myeloma – cell-based, JC-1 fluorescence, 24 h, 100 nL compound, profiling panel (AID 1170); settings: MM1S mitochondrial potential, higher = more signal; note: test concentration not given here
[20] = resazurin metabolic signal in A549 cells – cell-based, resazurin fluorescence, 24 h, PK04 Diversity Set, profiling panel (AID 1171); settings: A549 viability, higher = more signal, called active from +8 up or from −8 down; note: test concentration not given here

Sequence of NADPH oxidase 2 (Homo sapiens) (P04839 whole entry, looked up): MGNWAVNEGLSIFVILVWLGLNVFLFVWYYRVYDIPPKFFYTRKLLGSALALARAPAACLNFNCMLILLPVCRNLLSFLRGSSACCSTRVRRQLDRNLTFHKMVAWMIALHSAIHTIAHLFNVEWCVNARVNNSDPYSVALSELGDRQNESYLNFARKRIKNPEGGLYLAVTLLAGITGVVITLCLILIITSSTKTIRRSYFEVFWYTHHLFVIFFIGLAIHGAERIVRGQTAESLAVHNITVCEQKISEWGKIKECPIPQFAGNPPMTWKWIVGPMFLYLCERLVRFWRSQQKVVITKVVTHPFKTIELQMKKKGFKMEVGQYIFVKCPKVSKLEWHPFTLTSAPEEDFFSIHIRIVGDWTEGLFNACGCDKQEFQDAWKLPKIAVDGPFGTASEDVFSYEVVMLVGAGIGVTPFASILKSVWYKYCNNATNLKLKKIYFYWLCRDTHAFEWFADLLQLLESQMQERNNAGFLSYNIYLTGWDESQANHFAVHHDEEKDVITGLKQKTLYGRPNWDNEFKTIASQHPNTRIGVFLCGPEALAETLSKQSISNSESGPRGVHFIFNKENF
Sequence of NADPH oxidase 4 (Homo sapiens) (Q9NPH5 whole entry, looked up): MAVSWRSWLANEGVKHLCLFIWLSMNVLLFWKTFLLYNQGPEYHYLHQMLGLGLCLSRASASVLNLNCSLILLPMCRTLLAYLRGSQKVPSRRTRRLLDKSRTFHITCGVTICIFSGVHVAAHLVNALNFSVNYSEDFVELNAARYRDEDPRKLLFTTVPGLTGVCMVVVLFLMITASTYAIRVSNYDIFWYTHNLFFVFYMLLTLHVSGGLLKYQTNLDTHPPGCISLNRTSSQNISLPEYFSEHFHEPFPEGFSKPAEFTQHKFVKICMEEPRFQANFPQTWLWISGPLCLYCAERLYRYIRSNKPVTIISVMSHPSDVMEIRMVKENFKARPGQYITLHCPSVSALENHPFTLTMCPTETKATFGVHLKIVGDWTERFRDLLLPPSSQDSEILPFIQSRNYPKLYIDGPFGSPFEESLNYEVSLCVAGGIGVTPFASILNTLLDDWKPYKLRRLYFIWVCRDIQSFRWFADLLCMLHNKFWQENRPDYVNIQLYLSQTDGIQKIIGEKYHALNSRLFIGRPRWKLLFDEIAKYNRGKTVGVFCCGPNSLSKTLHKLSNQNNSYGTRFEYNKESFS
Sequence of NADPH oxidase 5 (Homo sapiens) (Q96PH1 whole entry, looked up): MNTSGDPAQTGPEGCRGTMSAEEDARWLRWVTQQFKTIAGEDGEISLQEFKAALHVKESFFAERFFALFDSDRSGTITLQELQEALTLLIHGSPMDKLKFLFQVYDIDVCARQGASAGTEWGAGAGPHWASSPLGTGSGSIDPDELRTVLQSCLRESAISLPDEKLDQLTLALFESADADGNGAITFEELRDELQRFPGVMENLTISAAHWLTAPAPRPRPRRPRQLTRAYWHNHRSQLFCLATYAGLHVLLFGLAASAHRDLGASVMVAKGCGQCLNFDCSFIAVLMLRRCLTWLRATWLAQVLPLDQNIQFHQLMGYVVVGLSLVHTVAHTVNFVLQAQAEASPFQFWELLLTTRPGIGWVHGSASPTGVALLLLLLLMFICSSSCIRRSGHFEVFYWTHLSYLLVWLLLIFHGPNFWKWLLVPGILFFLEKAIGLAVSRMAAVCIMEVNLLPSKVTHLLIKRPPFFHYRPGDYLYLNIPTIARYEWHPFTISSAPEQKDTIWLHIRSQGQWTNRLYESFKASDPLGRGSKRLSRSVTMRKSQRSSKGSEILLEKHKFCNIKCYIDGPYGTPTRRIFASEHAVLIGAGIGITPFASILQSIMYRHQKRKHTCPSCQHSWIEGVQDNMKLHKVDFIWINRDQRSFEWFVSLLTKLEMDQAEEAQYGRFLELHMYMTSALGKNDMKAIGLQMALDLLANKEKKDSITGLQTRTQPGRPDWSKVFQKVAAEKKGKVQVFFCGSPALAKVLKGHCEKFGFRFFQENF

SMILES	z-score [1]	composite z-score [2]	z-score [3]	z-score [4]	z-score [5]	z-score [6]	z-score [7]	z-score [8]	z-score [9]	z-score [10]	z-score [11]	z-score [12]	z-score [13]	z-score [14]	z-score [15]	z-score [16]	z-score [17]	z-score [18]	z-score [19]	z-score [20]
CCOC(=O)C[C@H]1[C@H](OC(=O)c2cc3ccccc3oc2=O)[C@@H](NC(=O)CC(C)C)c2cc(OCCCO)ccc2N1C(=O)c1ccccc1	2.61 (inactive)	-0.0601	0.522 (inactive)	-1.18 (inactive)	0.71 (inactive)	-2.17 (inactive)	1.96	-0.403 (inactive)	0.0665 (inactive)	0.622	-0.276	1.52	0.314	0.117	-0.0793	1.14	0.9 (inactive)	-0.882	0.915	-1.33 (inactive)
[N-]=[N+]=NCc1ccccc1[C@H]1OC(c2ccc(OCCCO)cc2)=N[C@@]1(Cc1ccccc1)C(=O)N1CCCCC1	0.796 (inactive)	0.0331	28.4 (active)	23.2 (active)	1.75 (inactive)	1.77 (inactive)	1.3	-3.54 (inactive)	-0.919 (inactive)	-1.28	0.562	-0.359	0.505	-0.085	-0.909	0.732	-0.677 (inactive)	-0.931	-0.854	0.151 (inactive)
NC(=O)[C@@]1(Cc2ccccc2)N=C(c2ccc(OCCCO)cc2)O[C@H]1c1ccccc1	1.53 (inactive)	0.232	16.3 (active)	2.07 (inactive)	0.59 (inactive)	0.639 (inactive)	0.151	-0.281 (inactive)	0.211 (inactive)	0.495	-0.611	0.422	-0.373	-0.13	0.0044	-0.576	0.804 (inactive)	-0.318	0.577	-0.0671 (inactive)
COC(=O)c1c(CC[C@@H](CO)NC(=O)NCCc2c[nH]c3ccccc23)oc(C(=O)Cc2ccccc2)c1C(=O)OC	0.659 (inactive)	-0.423	7.43 (inactive)	-0.0918 (inactive)	-0.366 (inactive)	-1.01 (inactive)	0.814	-2.09 (inactive)	-1.16 (inactive)	-0.595	-0.22	1.12	-0.496	0.49	0.459	-1.27	-0.484 (inactive)	0.636	0.0389	0.926 (inactive)
CC(C)Cc1ccc(CN2CC[C@@H](N)C2)cc1	-3.85 (inactive)	-0.0969	0.483 (inactive)	0.933 (inactive)	-0.285 (inactive)	0.525 (inactive)	0.412	-0.0323 (inactive)	-0.535 (inactive)	-1.29	-0.336	0.202	-0.375	-3.15	-1.65	2.5	-0.559 (inactive)	-0.502	-2.86	3.36 (inactive)
COCCOC(=O)N1C(=O)[C@@]2(c3cc(C#CC4=CCCCC4)ccc31)[C@H](C(N)=O)[C@H]1C(=O)O[C@H](c3ccccc3)[C@H](c3ccccc3)N1[C@@H]2c1ccc(O)cc1	1.04 (inactive)	0.148	1.19 (inactive)	-0.933 (inactive)	0.161 (inactive)	-1.13 (inactive)	2.41	1.11 (inactive)	0.563 (inactive)	2.76	0.282	0.326	0.581	-3.07	-4.54	-1.89	1.1 (inactive)	-1.22	-0.992	-1.77 (inactive)
O=C1O[C@H](c2ccccc2)[C@H](c2ccccc2)N2[C@H]1[C@@H](C(=O)NC[C@H](O)c1ccccc1)[C@]1(C(=O)Nc3ccc(C#CC4=CCCCC4)cc31)[C@H]2c1ccccc1OCCO	-0.161 (inactive)	0.199	1.84 (inactive)	2.06 (inactive)	-0.932 (inactive)	2.06 (inactive)	0.233	1.42 (inactive)	1.04 (inactive)	1.83	-2.45	-0.406	-3.88	-3.28	-4.23	-2.22	1.26 (inactive)	-1.09	-1.79	-3.3 (inactive)
C=CC[C@@]1(C(=O)N2CCCCC2)N=C(c2ccc(OCCCO)cc2)O[C@@H]1c1ccccc1N=[N+]=[N-]	0.432 (inactive)	0.407	31.2 (active)	27.2 (active)	1.27 (inactive)	6.5 (inactive)	0.995	-1.67 (inactive)	0.378 (inactive)	-1.88	-0.637	2.03	-0.441	-1.23	-2.71	1.02	1.21 (inactive)	-0.982	-1.66	-1.5 (inactive)
NCCCCCNC(=O)[C@H]1C[C@H]2C(=O)N[C@@H](Cc3ccccc3)C(=O)N2[C@H]1c1cccc(OCCO)c1	0.545 (inactive)	1.17	3.99 (inactive)	0.812 (inactive)	-0.685 (inactive)	0.325 (inactive)	-0.136	1.38 (inactive)	0.875 (inactive)	0.434	1.15	-0.14	1.19	0.079	0.226	0.96	-0.67 (inactive)	-0.288	0.948	1.35 (inactive)
CC(C)(C)OC(=O)CC[C@]1(C(N)=O)N=C(c2ccc(OCCCO)cc2)O[C@H]1c1ccccc1	-0.179 (inactive)	0.762	6.16 (inactive)	-0.927 (inactive)	-0.524 (inactive)	-0.367 (inactive)	0.0312	0.266 (inactive)	-1.12 (inactive)	0.814	-0.73	0.13	-0.61	-0.415	0.37	-1.26	-0.709 (inactive)	0.816	0.335	-0.164 (inactive)
COc1cc2c(cc1O)C(c1cccs1)N(Cc1ccc([N+](=O)[O-])o1)CC2 (stereo not given)	1.9 (inactive)	0.0161	25.1 (active)	7.24 (inactive)	-0.39 (inactive)	-0.628 (inactive)	1.23	-4.4 (inactive)	-2.58 (inactive)	-2.92	0.383	0.0975	0.859	0.647	0.174	-0.771	0.627 (inactive)	-0.185	1.09	-1.63 (inactive)
C=CCOC(=O)[C@H]1[C@@H]2C(=O)O[C@@H](c3ccccc3)[C@@H](c3ccccc3)N2[C@@H](c2ccc(OCCOC(=O)[C@@H]3C[C@@H]4C(=O)N5CCC[C@H]5C(=O)N4[C@@H]3c3cccc(OCCO)c3)cc2)[C@]12C(=O)Nc1ccc(I)cc12	-0.811 (inactive)	1.53	4.52 (inactive)	2.5 (inactive)	1.25 (inactive)	1.5 (inactive)	-0.679	1.86 (inactive)	0.833 (inactive)	1.49	-1.06	0.997	-0.649	-0.349	0.206	-0.689	1.19 (inactive)	-0.643	-0.959	-0.476 (inactive)
CN1CCC(CCCO)=CC1c1cccs1 (stereo not given)	-0.193 (inactive)	-0.103	1.77 (inactive)	0.144 (inactive)	-0.311 (inactive)	0.0874 (inactive)	0.362	0.151 (inactive)	0.249 (inactive)	-0.115	0.251	0.335	0.369	0.277	0.0383	-0.927	-1.51 (inactive)	0.247	0.00928	-0.0596 (inactive)
[N-]=[N+]=NCc1ccccc1[C@@H]1OC(c2ccc(OCCCO)cc2)=N[C@]1(CCS(=O)(=O)c1ccccc1)C(=O)N1CCOCC1	1.79 (inactive)	0.533	26.1 (active)	12.5 (active)	3.79 (inactive)	0.45 (inactive)	1.88	1.21 (inactive)	1.18 (inactive)	1.2	0.761	1.96	0.502	0.191	-1.6	2.29	0.78 (inactive)	-0.356	-0.412	0.218 (inactive)
C=C(/C(=C/C[C@H](OC(C)=O)c1ccc(OCCO)cc1)c1cc(C(=O)OC)ccc1OC)C(C)C	0.759 (inactive)	0.0844	19.2 (active)	4.38 (inactive)	3.26 (inactive)	1.36 (inactive)	0.31	0.864 (inactive)	0.217 (inactive)	-1.42	1.32	0.0952	0.861	-3.04	-2.43	2.82	-0.0331 (inactive)	-0.669	-0.631	1.05 (inactive)
[N-]=[N+]=NCc1ccccc1C[C@@]1(C(=O)NCC(O)CO)N=C(c2ccc(OCCCO)cc2)O[C@@H]1c1ccccc1 (stereo not given in full)	0.0346 (inactive)	0.237	25.3 (active)	16.3 (active)	-1.11 (inactive)	2.07 (inactive)	-0.11	0.0842 (inactive)	1.28 (inactive)	2.5	-1.64	0.195	-3.17	-3.22	-1.82	-2.54	1.67 (inactive)	-1.12	-0.123	-1.01 (inactive)
CC=CC(O)C1C=CC2C(=O)N(C)C(=O)C2N1N(c1ccccc1)c1ccccc1 (stereo not given)	-1.3 (inactive)	-0.101	-0.553 (inactive)	0.603 (inactive)	-0.461 (inactive)	1.12 (inactive)	-0.674	-0.633 (inactive)	-0.176 (inactive)	-0.111	-0.716	-1.7	-0.967	0.13	0.0318	-0.0443	-0.149 (inactive)	-0.372	-0.106	-0.522 (inactive)
